Screening data from PubChem.
KCNQ2 inh = inhibitors of rat KCNQ2 potassium channel. B-score at 10 µM. actives 1.1% (n = 310,000). CHO-K1 KCNQ2, FluxOR thallium flux, 20 min; hits give low values. O88943;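 active = fluorescence ratio B-score at most minus 3 library SDs, with starting brightness B-score within 2 library SDs, cut at about -5.5 in these data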
KCNQ2 enhance = KCNQ2 (rat) channel potentiation. AID 2239. CHO-K1 KCNQ2, FluxOR thallium flux fluorescence; hits give high values. B-score at 10 µM. O88943. actives 0.54% (n = 310,000);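 active = fluorescence ratio B-score at least 3 SD of library B-scores, with initial fluorescence B-score within 3 of them, cut at about 5.3 in these data; same plate scores as AID 2156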;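 note: B-score of peak minus minimum over baseline fluorescence ratio after K+ and Tl+ stimulus; positive B-score means potentiation of KCNQ2 with more thallium influx and brighter signal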
The depositor's hits bear a star; i = inactive; · = no result shown. A selection: hits, their analogues and other compounds. The true share with any hit is near 1.6%.

SMILES	KCNQ2 inh	KCNQ2 enhance
COc1ccc(/C=C/C(=O)N2CCCc3ccccc32)c(OC)c1	i	·
COc1ccccc1N1C(=O)CC(N2CCN(c3ccc(Cl)cc3)CC2)C1=O (configuration not stated)	i	1
Cn1cnc([N+](=O)[O-])c1NC(C)(C)C	i	0.13
C/C(=N\Nc1nc(C)cc(-c2ccccc2)n1)c1ccc(C)o1	-6.1*	-6.1
COCc1nnc(NC(=O)c2ccccc2Oc2ccccc2)s1	-6.1*	-6.1
O=C(CN(Cc1ccccc1)C(=O)c1cc2c(s1)CCC2)NCc1cccs1	i	·
COc1ccc(CNC(=O)CN(Cc2ccccc2)C(=O)CCC(=O)Nc2nccs2)cc1	i	1.4
O=C(NCCc1ccccc1)C(=O)NCC1OCCN1S(=O)(=O)c1ccc(F)cc1 (configuration not stated)	i	·
CCNC(=O)/C(=C\c1ccc2c(c1)OCO2)NC(=O)c1ccc(Br)cc1	i	·
Cc1c(Cl)cccc1NC(=O)CN1CCC(C(O)(c2ccccc2)c2ccccc2)CC1	-6.2*	-6.2
O=c1[nH]nc(SCc2nnc(-c3cccc(Cl)c3)o2)n1C1CCCCC1	i	0.37
C=CCN(CC=C)C(=S)NC(=O)/C=C/c1ccccc1	i	0.7
Cc1ccc(S(=O)(=O)NCC(C)n2nc(C)cc2C)cc1 (configuration not stated)	i	2.7
O=C(c1ccccc1)N1CCCC(C(=O)N2CCN(c3ccccc3)CC2)C1 (configuration not stated)	i	·
Cc1ccc(C(c2nnnn2C(C)(C)C)N(Cc2ccco2)Cc2cccs2)cc1 (configuration not stated)	-6.2*	-6.2
Cc1cccc(N2CCN(C(=O)C(Cc3ccccc3)NC(N)=O)CC2)c1C (configuration not stated)	i	0.13
O=C(/C=C/c1cccs1)c1cc(Br)ccc1OC(=O)N1CCOCC1	-6.8*	-6.8
CCN(CC(=O)NCc1cccs1)C(=O)c1ccc(-c2cccc(C(F)(F)F)c2)o1	-7.6*	-7.6
CCc1cc(=O)oc2cc(OC(=O)c3ccco3)ccc12	i	·
COC(=O)[C@H](C)NC(=O)COc1ccccc1	i	0.29
CC(=O)C1CCCN(C(=O)c2ccc3nc(Cc4cccc(Cl)c4)oc3c2)C1 (configuration not stated)	i	0.63
O=c1c2ccccc2[nH]c(=S)n1CCC1=CCCCC1	i	8.4*
COC(=O)c1ccccc1NC(=O)NN1CCN(C)CC1	i	0.72
COc1ccc(C(=O)c2ccc(Cl)cc2)cc1	i	0.7
CN(C)c1ccc(C(=O)Nc2nc3c(s2)CCCC3)cc1	i	·
SMILES	KCNQ2 inh	KCNQ2 enhance
COc1cc(Cl)c(C)cc1NC(=O)CNC(C)c1ccccc1OC (configuration not stated)	-5.8*	-5.8
O=C(NNC(=S)NC(=O)c1sc2ccccc2c1Cl)c1ccc(Cl)cc1	i	13*
COc1cc(C(=S)N2CCOCC2)cc(Br)c1OS(=O)(=O)c1ccccc1	i	·
CCCCCCCC[n+]1cccc2c3ccccc3ccc21	i	0.04
Cc1cc(C)n(CCC(=O)N2c3ccccc3CC2C)n1 (configuration not stated)	i	·
CC(CCc1ccccc1)NC(=O)C(Cc1ccccc1)NS(=O)(=O)c1cccs1 (configuration not stated)	-5.7*	-5.7
CC(C)[C@@H]1CC[C@@H](C)c2c(-c3ccccc3)n[nH]c21	-7.2*	-7.2
Cc1cc(Cl)c2oc(C(=O)N(C)CCc3cnn(C)c3)c(C)c2c1	i	·
COc1ccccc1CNC(=O)[C@H](C)NC(=O)C1CCN(C(=O)[C@H](CCSC)NC(=O)OC(C)(C)C)CC1	i	·
CC1=NN(C(=O)CSCc2ccccc2)C(O)(c2ccc(Cl)cc2)C1 (configuration not stated)	i	·
CCCN(CCC)C(=O)Cn1c(=O)c2sccc2n2c(=S)sc(-c3ccccc3)c12	i	·
CC(NC(=O)CNC(=O)c1cccc(Cl)c1)c1ccccc1 (configuration not stated)	i	·
CC(=O)Nc1cccc(OCC(=O)Nc2ccccc2)c1	i	1.1
Cc1cc(C)n(-c2nc(-n3nc(C)cc3C)c3c4c(sc3n2)COC(C)(C)C4)n1	-8*	-8
Cc1ccc(C)c2[nH]c(=O)c(C(c3nnnn3C3CCCC3)N3CCOCC3)cc12 (configuration not stated)	-6.1*	-6.1
O=[N+]([O-])c1c(Nc2ccccc2O)ccc2nonc12	i	1.3
O=C(c1nc2ccc(Cl)cn2c1CN1CCC(O)CC1)N1CCc2ccccc2C1	i	0.37
CNC(=O)N(O)C1N(/N=C/c2cc(Br)ccc2O)C(=S)SC1(C)C (configuration not stated)	i	·
O=C(NCc1ccc(F)cc1)C(c1ccc(Cl)cc1)N(C(=O)c1csnn1)C1CC1 (configuration not stated)	i	·
COc1ccc([N+](=O)[O-])c(OC)c1C(=O)NC(=O)Nc1c(F)cc(F)cc1F	i	·
CN(C(=O)CSC1=NC2C(N=N1)c1cc(Br)ccc1N2C)C1CCCCC1 (configuration not stated)	i	·
O=C(Nc1ccccc1)c1c2c(nc3ccccc13)CCCC2	-8.2*	-8.2
CCN(Cc1ccccc1)C(c1ccc(C)cc1)c1nnnn1C(C)(C)C (configuration not stated)	-11*	-11
